Laboratory results as given in PubChem BioAssay (NCI).
About 79,000 compounds went through this panel and 15% of them were active in at least one assay; those are over-represented in the sample as a whole. A number with no mark means an inactive call. Active and inactive are the calls of the source. Cut-off read from the data, not from the text of the source: active = growth inhibition above about 70%; inactive = the rest.

Experiment: NCI Yeast Anticancer Drug Screen. Data for the sgs1 mgt1 strain (AID 161);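 note: 0% = growth of cultures given vehicle only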
Settings: S. cerevisiae sgs1 mgt1 strain, at 50.0 µM, hits give high values
In short: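 Test agents were incubated with a DNA-repair-mutant yeast strain. Growth was then read and compared against vehicle-treated controls.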

| SMILES | growth inhibition |
| --- | --- |
| Cc1cccc2c(C(O)CBr)cc(-c3ccc(Cl)cc3)nc12 (stereo not given) | 95.7% (active) |
| CN(C)C[C@H]1CC[C@@H](CN(C)C)C1=O | 38.4% |
| CC1=C(SCCO)C(=O)c2ccccc2C1=O | 81.5% (active) |
| COC(=O)CCNc1c2ccccc2nc2cccc([N+](=O)[O-])c12 | 81.2% (active) |
| CC(/C=C/c1ccc2c(c1)OCO2)[N+](=O)[O-] (stereo not given) | 99.5% (active) |
| COC(=O)C1=C(C)NC(C)=C(C(=O)OCCCN2CCC(c3ccccc3)(c3ccccc3)CC2)C1c1cccc([N+](=O)[O-])c1 (stereo not given) | 94% (active) |
| CCOC(=O)c1cnc2c(C(F)(F)F)cccc2c1N=[N+]=[N-] | 0.9% |
| O=[N+]([O-])c1cc2no[n+]([O-])c2cc1N1CCCCC1 | 92.4% (active) |
| COC(=O)c1ccc(NCC2=CC(=O)C=CC2=O)cc1O | 93.5% (active) |
| CCCCCCCCNC(=O)C1=C(C)NC(C)=C(C(=O)NCCCCCCCC)C1 | 0.45% |
| S=C(Nc1ccc(Cl)c(Cl)c1)SCc1ccc2c(c1)OCO2 | 89.6% (active) |
| O=S(=O)(CCCl)c1ccccc1Cl | 90.8% (active) |
| Nc1ccccc1CC(O)C(=O)O (stereo not given) | 94.5% (active) |
| CN(C)c1ccc(Sc2ccc3nc(N)nc(N)c3c2)cc1 | 60% |
| CC(C)C1=CCC2C(=C1)CCC1C(C)(C(=O)O)CCCC21C (stereo not given) (tested in a mixture with another compound) | 84.5% (active) |
| Cc1ccc(S(=O)(=O)Oc2cc(Cl)c(Cl)cc2Cl)cc1 | 7.65% |
| CSC(=S)Nc1cc(C)ccn1 | 81.2% (active) |
| CC(C)c1cc(C(C)C)c(O)c(C([O-])[O-])c1.CC(C)c1cc(C(C)C)c(O)c(C([O-])[O-])c1.CC(C)c1cc(C(C)C)c(O)c(C([OH2+])[OH2+])c1.CC(C)c1cc(C(C)C)c(O)c(C([OH2+])[OH2+])c1.[Cu+2].[Cu+2].[OH3+].[OH3+] | 43% |
| Cc1cc(I)ccc1N | 89.3% (active) |
| CC(Br)C(=O)c1ccc2cc(Br)c3ccccc3c2c1 (stereo not given) | 74.5% (active) |

| SMILES | growth inhibition |
| --- | --- |
| O=C(Nc1ccccc1)OCCc1ccc(Cl)c(Cl)c1 | 75.8% (active) |
| O=Cc1cccc2ccc3ccccc3c12 | 98.2% (active) |
| O=[N+]([O-])CC(SCc1ccccc1)c1ccc2c(c1)OCO2 (stereo not given) | 92.7% (active) |
| CC1(Cl)CC(O)C2(CC1Br)C1(C)OC1C1OC1(Br)C2(C)C (stereo not given) | 67.8% |
| Cc1cc(O)cc(O)c1N=Nc1ccc([N+](=O)[O-])cc1 | 46.6% |
| CCCCCCCCCCCCCC[N+](C)(CC(=O)[O-])Cc1ccccc1 (stereo not given) | 98.8% (active) |
| CC1=NN(c2cccc(Cl)c2)C(=O)C1 | 55.9% |
| CC(=O)OCc1ccc(O)c(C=O)c1 | 62.5% |
| Cc1ccc2ccc3cccc4ccc1c2c34 | 10.6% |
| Cc1nc(-[n+]2nc(-c3ccncc3)nn2-c2ccccc2)sc1C | 74.8% (active) |
| C(CCSC1=NCCN1)CSC1=NCCN1 (tested in a mixture with another compound) | 99.5% (active) |
| CCCCCCCCCCC(=O)Cl | 56.9% |
| COC1C=COC2(C)Oc3c(C)c(O)c4c(c3C2=O)/C(=N/C2CCC(O)OC2C)C=C(NC(=O)/C(C)=C\C(=O)C2CC2C(O)C(C)C(O)C(C)C(OC(C)=O)C1C)C4=O (stereo not given) | 33.5% |
| S=c1[nH]nc(Nc2ccc(Cl)cc2)s1 | 89% (active) |
| O=C1CSC(/C=C/c2ccccc2)N1c1ccc(-c2ccc(-n3c(-c4ccccc4)nc4ccccc4c3=O)cc2)cc1 (stereo not given) | 87.2% (active) |
| O=C1C=CC(=O)N1c1ccc2c(c1)Cc1cc(NC(=O)C(F)(F)F)ccc1-2 | 86.6% (active) |
| Brc1ccc(-c2cc3c(cc2C2SCCS2)OCO3)cc1 | 66.6% |
| Oc1ccc2ccccc2c1C(c1ccc(Cl)cc1)c1c(O)ccc2ccccc12 | 19.4% |
| C[CH2][Sn]([CH2]C)([O]C(=O)C(OC(C)=O)c1ccccc1)[O]C(=O)C(OC(C)=O)c1ccccc1 (stereo not given) | 20.5% |
| Cc1ccc2ccc(O)cc2c1 | 80.1% (active) |
